Assay [1] has as its target Alpha-galactosidase A (Homo sapiens) (UniProt P06280). Kind of assay: Counterscreen for Glucocerebrosidase Inhibitors: qHTS Assay for Human alpha-Galactosidase at pH 4.5 (AID 992). An outline of the steps:
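Fluorogenic 1536-well qHTS at pH 4.5 (citrate, Tween-20): 2 nM enzyme, 80 uM 4-MU-alpha-galactoside, 20 min room temperature, NaOH/glycine stop. Titration 0.7 nM to 77 uM, data normalized to no-enzyme and full-activity controls, Hill-fitted AC50.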

The target in assay [2] is alpha-glucosidase (Oryza sativa, rice) (UniProt Q653V4). Kind of assay: Counterscreen for Glucocerebrosidase Inhibitors: qHTS Assay for Rice alpha-Glucosidase at pH 5.0 (AID 997). The method in brief: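 Endpoint fluorogenic assay at pH 5.0: compounds (0.7 nM to 77 uM) titrated against 4 nM rice enzyme and 400 uM 4-MU-alpha-glucoside for 20 min at room temperature; NaOH/glycine stop, read ex 365/em 440 nm, Hill-fitted AC50.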

Assay [3] can be described thus: Validation of Assay for Modulators of Lamin A Splicing (AID 1459; active = well fitted curve in the direction sought with a large enough effect in the signal ratio; the % refers to the signal ratio;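 also: cells exposed to compound for two days before reading; ratio rise marks activators and ratio drop marks inhibitors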). The method in brief:
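S3 HeLa cells stably expressing a lamin A-EGFP splicing minigene and DsRed2 were seeded at 600 cells/well in Opti-MEM with 2% FBS, pin-dosed, and incubated 48 hrs at 37 °C, 5% CO2. Laser-scanning cytometry (488 nm) gave GFP/RFP total intensity ratio.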

Assay [4] concerns the target DNA repair nuclease/redox regulator APEX1 (Homo sapiens) (UniProt P27695). Kind of assay: qHTS Validation Assay for Inhibitors of the Human Apurinic/apyrimidinic Endonuclease 1 (APE1) (AID 1705; also: potency is read from the fitted curve at half-maximal effect). An outline of the steps: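 Human APE1 was preincubated with compound for 15 min at room temperature, then 50 nM (final) THF-abasic double-stranded DNA substrate bearing 5'-TAMRA and 3'-BHQ-2 was added. Incision-driven fluorescence rise (ex 525/em 598 nm) was read kinetically.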

Assay [5] in a line: Counterscreen for APE1 Inhibitors: Fluorescent Dye Displacement Validation Assay (AID 1707). Also: potency is read from the fitted curve at half-maximal effect. An outline of the steps: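 Counterscreen flags promiscuous DNA binders: compounds displacing ThO from duplex DNA (abasic THF site, 50 nM) reduce 540 nm emission (480 nm excitation). ThO 250 nM final; Tris-HCl pH 7.5 with NaCl, MgCl2 and Tween-20.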
On the technique in general: Counterscreens check selectivity or assay interference.

For assay [6], the target named is Endonuclease 4 (Escherichia coli (strain K12)) (UniProt P0A6C1). Nature of the assay: Counterscreen for APE1 Inhibitors: qHTS Validation Assay for Inhibitors of Endonuclease IV (AID 1708). Also: potency is read from the fitted curve at half-maximal effect. An outline of the steps: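 Measured as reaction progress, the fluorescence gain between first and third kinetic reads after adding 50 nM TAMRA/BHQ-2 THF duplex to 2 nM enzyme preincubated 15 min with compound; 2 mM MgCl2, pH 7.5.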

The nature of assay [7]: qHTS for differential inhibitors of proliferation of Plasmodium falciparum line 7G8 (AID 1815).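 Also: parasite growth measured after three days of incubation.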 Also: potency is read from the fitted curve at half-maximal effect. On the technique in general: Quantitative high-throughput screening tests each substance at several concentrations.
Assay [8] can be described thus: qHTS for differential inhibitors of proliferation of Plasmodium falciparum line GB4 (AID 1816).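 Also: parasite growth measured after 72 h incubation.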 Also: potency is read from the fitted curve at half-maximal effect. Conditions: Potency: Plasmodium falciparum GB4 proliferation inhibition.
Assay [9] can be described thus: qHTS for differential inhibitors of proliferation of Plasmodium falciparum line 3D7 (AID 1876). Also: potency is read from the fitted curve at half-maximal effect.
Assay [10] can be described thus: qHTS for differential inhibitors of proliferation of Plasmodium falciparum line D10 (AID 1877).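 Also: parasites grown with compound for 72 h before DNA staining.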 Also: potency is read from the fitted curve at half-maximal effect.
Assay [11] can be described thus: Cell Viability - LYMP2-014 (AID 983).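 Also: series mostly up to about 92 µM; cells exposed to compound for 24 h at 37 °C; nearly all actives have a fitted effect of over 50% in size.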 An outline of the steps: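 Quantitative HTS in lymphoblastoid cells: 24 hr compound exposure, then CellTiter-Glo ATP luminescence. Positive control was tetraoctylammonium bromide, 6.4pM to 92 uM.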
Assay [12] can be described thus: Cell Viability - LYMP2-016 (AID 984). Also: nearly all actives have a fitted effect of over 55% in size. An outline of the steps: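 Human lymphoblastoid cells (LYMP2-016), 2500/well in complete medium, preincubated 5 hr at 37 C, then compound-treated 24 hr at 37 C. Intracellular ATP read by CellTiter-Glo luminescence after 30 min at room temperature; AC50 from Hill-equation concentration-response fits.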
Assay [13] is described as follows: Cell Viability - LYMP2-018 (AID 985). Also: nearly all actives have a fitted effect of over 50% in size. The method in brief: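 In this qHTS viability assay, cells are treated for 24 hr and cellular ATP is quantified by luciferase-based luminescence, with tetraoctylammonium bromide as positive control.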
The nature of assay [14]: Cell Viability - LYMP2-020 (AID 986).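 Also: series mostly up to about 92 µM; cells exposed to compound for 24 h at 37 °C; nearly all actives have a fitted effect of over 55% in size.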 The method in brief:
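Cells at 2500 per well receive a 24 hr compound exposure at 37 C. Viability is measured as ATP-dependent luciferase luminescence, with AC50 modeled from qHTS concentration-response curves.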

The nature of assay [15]: Cell Viability - LYMP2-022 (AID 987). Also: nearly all actives have a fitted effect of over 55% in size. The method in brief: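 In this qHTS cytotoxicity screen, compound titrations were incubated 24 hr at 37 C with human lymphoblastoid cells in complete medium. Luciferase-based ATP luminescence provided the viability signal.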
Assay [16] is described as follows: Cell Viability - LYMP2-024 (AID 988). Also: nearly all actives have a fitted effect of over 60% in size. An outline of the steps:
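Cells at 2500 per well received compound for 24 hr after a 5 hr settling period. Viability was scored by CellTiter-Glo luminescence, with AC50 from Hill fits.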

The nature of assay [17]: Cell Viability - LYMP2-026 (AID 989).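 Also: cells exposed to compound for 24 h at 37 °C; nearly all actives have a fitted effect of over 50% in size.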 The method in brief:
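Acute toxicity screen in complete culture medium, with 24 hr compound exposure at 37 C. Viability read as cellular ATP via luciferase reaction, with tetraoctylammonium bromide (6.4pM to 92 uM) as positive control.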

A short description of assay [18]: Cell Viability - LYMP1-002 - Assay at 24 hr (AID 993). The method in brief: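 Viability was judged from intracellular ATP using a luciferase read-out, following a 24-hour compound incubation at 37 C of lymphoblastoid cells seeded at 2500 per well. Concentration-response data were fitted to the Hill equation for AC50.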
Assay [19] in a line: Cell Viability - LYMP1-002 - Assay at 40 hr (AID 994). Also: nearly all actives have a fitted effect of over 60% in size. The method in brief:
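Concentration-dependent ATP loss after 40 hr treatment at 37 C defined toxicity; AC50 values were obtained by fitting the standard Hill equation.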

Inconclusive results are not listed. Calls of active or inactive are those of the source. Unless noted, calls follow the shape of the dose curve; as a rule, active = well fitted curve in the direction sought with a large enough effect; inconclusive = small, poorly fitted or top-dose-only effect, or another doubt; inactive = no such curve, though single readings can be large; an effect the other way counts as inactive or inconclusive.

Alpha-galactosidase A (Homo sapiens), sequence (P06280 whole entry, looked up): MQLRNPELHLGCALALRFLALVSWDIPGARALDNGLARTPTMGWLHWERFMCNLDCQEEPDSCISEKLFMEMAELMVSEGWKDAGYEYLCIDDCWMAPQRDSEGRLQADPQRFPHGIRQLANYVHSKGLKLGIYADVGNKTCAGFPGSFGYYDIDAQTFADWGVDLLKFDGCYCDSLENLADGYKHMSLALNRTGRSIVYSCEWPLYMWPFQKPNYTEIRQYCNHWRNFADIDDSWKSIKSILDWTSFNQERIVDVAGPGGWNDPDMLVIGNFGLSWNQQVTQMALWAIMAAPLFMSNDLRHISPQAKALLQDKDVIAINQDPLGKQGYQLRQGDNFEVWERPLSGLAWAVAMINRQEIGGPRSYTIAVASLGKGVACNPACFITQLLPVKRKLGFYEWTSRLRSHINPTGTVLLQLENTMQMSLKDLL
DNA repair nuclease/redox regulator APEX1 (Homo sapiens), sequence (P27695 whole entry, looked up): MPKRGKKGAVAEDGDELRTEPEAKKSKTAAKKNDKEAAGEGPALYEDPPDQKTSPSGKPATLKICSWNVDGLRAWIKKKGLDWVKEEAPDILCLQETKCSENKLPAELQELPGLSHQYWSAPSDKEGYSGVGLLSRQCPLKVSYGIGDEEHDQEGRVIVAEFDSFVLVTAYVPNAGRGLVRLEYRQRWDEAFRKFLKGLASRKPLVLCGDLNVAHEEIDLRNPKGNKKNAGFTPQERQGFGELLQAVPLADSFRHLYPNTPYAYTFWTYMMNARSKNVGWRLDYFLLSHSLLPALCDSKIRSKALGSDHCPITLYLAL

With `N[C@@H](Cc1ccc(O)c(I)c1)C(=O)O`, the result in assay [1], in assay [2] and in [3] was inactive. The Potency result in [4], in [5], in assay [6], in assay [7], in assay [8] and in assay [9] was “inactive” throughout. The Potency entry in [10] was “inactive”.
On to `CCCCCCN(CCCCCC)C(=O)Cc1c(-c2ccc(F)cc2)[nH]c2ccccc12`, for which the call in assay [1], in assay [2] and in assay [3] was inactive. For the same molecule, the Potency result in [4], in assay [5] and in [6] was “inactive” in each case. The Potency in assay [7] was 5.01 µM (active); in [8], 3.98 µM (active); in assay [9] it was 5.01 µM (active); in [10] it was 12.6 µM (active).
Consider `NCC(O)(CS(=O)(=O)O)c1ccc(Cl)cc1` (configuration not stated), for which, in assay [3], the call was inactive. In addition, the Potency entry in [4], in assay [5], in [6], in assay [7], in assay [8] and in assay [9] was “inactive” each time. Moreover, the Potency entry in [10] was “inactive”.
Turning to `Nc1ccc(-c2nc3ccc(-c4nc5ccc(N)cc5[nH]4)cc3[nH]2)cc1`, the call in [1], in assay [2] and in [3] was inactive. The Potency in assay [4] is 28.2 µM (active); in assay [5], 25.1 µM (active); in assay [6], 22.4 µM (active); in assay [7], 0.794 µM (active); in assay [8], 0.891 µM (active); in assay [9], 0.355 µM (active). In [10], the Potency is 0.708 µM (active).
Turning to `C=CC[C@H](N)C(=O)O`, the molecule was classed as inactive in assay [1], in [2] and in assay [3]. Besides, the Potency result in assay [4], in assay [5], in [6], in assay [7], in assay [8] and in assay [9] was “inactive” in each case. The Potency entry in assay [10] is “inactive”.
Regarding `CC1=C(C(=O)O)N2C(=O)[C@@H](NC(=O)C(N)C3=CCC=CC3)[C@H]2SC1` (some centres not stated), the molecule was called inactive in assay [3]. The Potency result in assay [4], in [5], in assay [6], in assay [7], in assay [8] and in assay [9] was “inactive” throughout. For the same molecule, in [10], the Potency result was “inactive”.
As for `COc1cc(C(O)C(=O)O)ccc1O` (configuration not stated), the molecule was classed as inactive in assay [3]. For the same molecule, the Potency result in [4], in [5], in assay [6], in assay [7], in [8] and in assay [9] was “inactive” throughout. Further, the Potency result in assay [10] was “inactive”.
In the case of `O=C(O)C1=CCNCC1`, the call in [1], in [2] and in [3] was inactive. In addition, the Potency entry in assay [4], in assay [5], in assay [6], in assay [7], in assay [8] and in [9] was “inactive” each time. Also, in [10], the Potency entry is “inactive”.
As to `Nc1ccc(N2C(=O)c3ccccc3C2=O)c(Cl)c1`, the molecule was called inactive in assay [1], in assay [2] and in assay [3]. Also, the Potency result in [4], in [5], in assay [6], in assay [7], in assay [8] and in [9] was “inactive” throughout. Also, in [10], the Potency entry was “inactive”.
Take `Cn1cc(C(=O)OCC2CCN(CCNS(C)(=O)=O)CC2)c2ccccc21`: the outcome in assay [1], in assay [2] and in [3] was inactive. Further, the Potency entry in [4] and in assay [5] was “inactive” each time. For the same molecule, the Potency in assay [7] was 10 µM (active).
As to `CO/N=C(\C(=O)N[C@@H]1C(=O)N2C(C(=O)O)=C(CSc3nc(=O)c(O)nn3C)CSC12)c1csc(N)n1` (some centres not stated), the result in assay [3] was inactive. Moreover, in [4], the Potency was 2.24 µM (active). For the same molecule, the Potency entry in [5], in assay [7], in assay [8], in [9] and in [10] was “inactive” each time.
Turning to `COc1cccc(OC)c1OCCNCC1CSc2ccccc2O1` (configuration not stated), in assay [3], the molecule was called inactive. Besides, the Potency result in [4] and in [5] was “inactive” throughout. Further, the values for the Potency in assay [7] and in assay [8] were 7.94 µM (active) and 4.47 µM (active), respectively.
As to `N=C(N)c1ccc(N)cc1`, the molecule was classed as inactive in [1], in assay [2] and in [3]. Moreover, the Potency result in [4], in assay [5], in [6], in assay [7], in assay [9] and in assay [10] was “inactive” each time.
As for `Cc1ccc2c(c1)C(N1CCN(C)CC1)=Nc1cccnc1N2`, the molecule was called inactive in assay [1], in assay [2] and in assay [3]. Also, the Potency entry in [4] and in [5] was “inactive” in each case.
Take `CCCOC(=O)c1c(-c2ccccc2)nc(CC)c(C(=O)SCC)c1CCC`: the molecule was called inactive in assay [1], in [2] and in [3]. In addition, the Potency entry in assay [4], in [5] and in [6] was “inactive” throughout. The values for the Potency in assay [7], in [8] and in assay [10] were 12.6 µM (active), 11.2 µM (active) and 12.6 µM (active), respectively.
Regarding `NC1CCN(O)C1=O` (configuration not stated), the molecule was classed as inactive in [3]. Further, the Potency result in [5], in [6], in assay [7], in assay [8], in assay [9] and in assay [10] was “inactive” in each case.
On to `O[Si](CCCN1CCCCC1)(c1ccc(F)cc1)C1CCCCC1` (configuration not stated), for which the outcome in [3] was inactive. Further, the Potency result in assay [4] and in [5] was “inactive” each time. Also, the Potency is 0.0708 µM (active) in [7], 0.0398 µM (active) in assay [8], 0.0794 µM (active) in assay [9] and 0.0282 µM (active) in assay [10].
Take `CC(=O)C(C)=O`: the molecule was classed as inactive in assay [11], in assay [12], in [13], in [14], in assay [15] and in [16]. The molecule was classed as inactive in assay [17], in assay [1], in assay [18], in assay [19], in [2] and in [3]. In addition, the Potency entry in [4], in assay [5], in assay [7], in assay [8], in assay [9] and in [10] was “inactive” in each case.

For the origin of these results see PubChem BioAssay (NCATS).
